# This is part of a sample that, as a whole, favours compounds with a hit. Of some 83,000 tested, about 20% had one in any assay.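 In brief: 96-well plates, 48 h treatment, single concentration, percent growth endpoint.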 Activity calls are given as the source filed them. Rule for the calls: active = growth percent below 10; inactive = the rest.
# Test system: T-47D breast
# Test: NCI-60 one-dose screen, 48 h (100 = growth as untreated, 0 = no growth, -100 = all killed)
# Conditions: 10 µM unless noted
row,Structure (SMILES),growth
1,Cc1cccc2c1NC(=O)C2(c1ccc(O)cc1)c1ccc(O)cc1,-18.8% (active)
2,Cc1ccc(Cl)cc1Nc1nc(C(F)(F)F)ccc1C(=O)N/N=C/c1cccnc1,32.9% (inactive)
3,C=CCc1c2c(c(OC)c3ccoc13)C(=O)/C(=C/c1ccccc1OC)O2,59.8% (inactive)
4,COC(=O)c1cc(-c2ccc(S(C)(=O)=O)cc2)[nH]c1N/N=C/c1c(Cl)cccc1Cl,31.2% (inactive)
5,Cn1cc(-c2csc(-c3c[nH]c4ccc(Br)cc34)n2)c2cnccc21,-51.5% (active)
6,O=C(N/N=C/c1ccc(F)cc1)c1ccc(C(F)(F)F)nc1Nc1cccc(C(F)(F)F)c1,-3.3% (active)
7,N#Cc1c(N)nnn1Cc1cc(=O)oc2c1ccc1ccccc12,92.3% (inactive)
8,CN(CCOc1ccc(C#N)cc1)CCOc1ccc(C#N)cc1,79.9% (inactive)
9,CCOc1nc(-c2ccccc2)cc2c(O)c(C(=O)NN)[nH]c(=O)c12,108% (inactive)
10,COC(=O)c1c2c(c(C)[n+]([O-])c1C)C(=O)C=C(NCc1ccc(OC)cc1)C2=O,-31% (active)
11,CCCCN1C(=O)/C(=c2\sc3n(c2=O)C2C(NN=3)N(CC)C(=O)N2CC)c2ccccc21 (stereo not given),20.5% (inactive)
12,Nc1ncnc2c1N=C(c1ccc3c(c1)OCO3)CC(c1ccc([N+](=O)[O-])cc1)N2 (stereo not given),72.4% (inactive)
13,COC(=O)c1c2c(c(C)[n+]([O-])c1C)C(=O)C=C(NCc1ccc(Br)cc1)C2=O,-42.8% (active)
14,COc1ccc(C(=S)N2CCN(c3ccccc3Cl)CC2)cc1OC,79% (inactive)
15,CCOC(=O)c1nc(Nc2ccc(NC(=O)Nc3ccc(F)cc3)cc2)c2ccccc2n1,99.2% (inactive)
16,CC(C)n1cnc2c(=S)nc[nH]c21,101% (inactive)
17,COc1cc(-c2cc(-c3ccc(N(C)C)cc3)nc(N3CCC(O)CC3)c2C#N)cc(OC)c1OC,8.21% (active)
18,O=C(c1ccc(-c2ccccc2)cc1)c1ccc([N+](=O)[O-])cc1,92.8% (inactive)
19,O=C(Nc1cccc([N+](=O)[O-])c1)c1cc2ccccc2cc1O,3.67% (active)
20,O=C1c2cccc(NCCN=Cc3cc(O)ccc3O)c2C(=O)c2c(NCCN=Cc3cc(O)ccc3O)cccc21,-2.29% (active)

row,Structure (SMILES),growth
1,CN(Cc1ccc(C(F)(F)F)cc1)CC(O)C(=O)Nc1ccc(Cl)cc1 (stereo not given),18.4% (inactive)
2,O=[N+]([O-])c1ccc(N/N=C(/C(=N/Nc2ccc([N+](=O)[O-])cc2)c2ccccc2)c2ccccc2)cc1,88.8% (inactive)
3,Cc1c(-n2nnc(-c3nc4ccccc4s3)c2N)c(=O)n(-c2ccccc2)n1C,94.6% (inactive)
4,Cc1cc(N)c2cc(NC(=O)/C=C\c3ccccc3Cl)ccc2n1,-58.1% (active)
5,C=C1C(=O)O[C@H]2[C@H]1CC/C(COC(=O)CCSCCC(=O)OC/C1=C/CC[C@@]3(C)O[C@H]3[C@H]3OC(=O)C(=C)[C@@H]3CC1)=C\CC[C@@]1(C)O[C@@H]21,19.1% (inactive)
6,COc1cc(CNS(=O)(=O)c2ccc(C)cc2)ccc1OCc1cn(-c2ccc(Br)cc2)nn1,101% (inactive)
7,CCn1c(SCC(=O)c2ccc(Br)cc2)nnc1-c1ccncc1,105% (inactive)
8,Cc1ccc(-n2c(=S)[nH]c3sc4c(c3c2=O)CCC(=O)C4)cc1,42.4% (inactive)
9,C#Cc1cccc(Nc2ncnc3ccc(-c4cnc(N)nc4)cc23)c1,5.19% (active)
10,CCCCN[C@H]1CC[C@@]2(C)[C@@H](CC[C@@]3(C)[C@H]2[C@H](O)C[C@H]2/C(=C(\CCC=C(C)C)C(=O)OC)[C@@H](OC(C)=O)C[C@@]23C)[C@@H]1C,105% (inactive)
11,Fc1cc(F)cc(C(c2c[nH]c3ccccc23)c2c[nH]c3ccccc23)c1,97% (inactive)
12,C#CCOc1cccc(Nc2ncnc3c(NC(=O)C=C)cccc23)c1,4.83% (active)
13,COc1cc(CNS(=O)(=O)c2ccc(C)cc2)ccc1OCc1cn(-c2ccc(F)cc2)nn1,53.7% (inactive)
14,CCc1ccc(C(=O)/C=C/C23c4ccccc4C(c4ccccc42)C2C(=O)NC(=O)C23)cc1 (stereo not given),21.9% (inactive)
15,Nc1ncnc2c1N=C(c1ccc(Cl)cc1)CC(c1ccc3c(c1)OCO3)N2 (stereo not given),93.8% (inactive)
16,Cc1ccc(S(=O)(=O)N2CCCC2CO)cc1 (stereo not given),100% (inactive)
17,CC(=O)Nc1nc2ccc(NS(=O)(=O)c3cccc4c(N(C)C)cccc34)cc2[nH]1,74.3% (inactive)
18,COC(C(=O)[C@@H](O)[C@@H](C)O)[C@@H]1Cc2cc3cc(O[C@H]4C[C@@H](O[C@H]5C[C@@H](O)[C@H](O)C(C)O5)[C@H](O)C(C)O4)c(C)c(O)c3c(O)c2C(=O)[C@H]1O[C@H]1C[C@@H](O[C@H]2C[C@@H](O[C@H]3C[C@@H](O)[C@H](OC)C(C)O3)[C@@H](O)C(C)O2)[C@H](O)C(C)O1 (stereo not given in full),-0.919% (active)
19,Cc1nn(-c2ccccc2)c(Oc2ccccn2)c1-c1nc2ccccc2s1,88% (inactive)
20,CC(C)(C)n1cc(-c2ccnc(NCCNS(=O)(=O)c3cccc4ccccc34)c2)c(-c2cccc(F)c2)n1,-12.6% (active)
